# This excerpt belongs to a sample that is enriched for the strongest signals.
# Legend:
# Experiment in all cases: glycan array binding signal (z-score within array); higher = stronger binding
# Conditions in all cases: glycan notation: IUPAC condensed, linker removed
# [1] = molecular target: Fuc(a1-2)Gal(b1-3)GalNAc(b1-3)Gal
# In short: (§1)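 Arrays were curated from the Consortium for Functional Glycomics database, 3228 in total, and kept only where the protein sequence was available. Binding is expressed as a within-array Z-score. This score was averaged across arrays of the same protein sequence at different concentrations or buffers and across linkers, and negative values can be read as non-binding.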
# [2] = molecular target: Fuc(a1-2)Gal(b1-3)[Fuc(a1-4)]GlcNAc
# In short: as §1
# [3] = molecular target: Fuc(a1-2)Gal6S(b1-3)GlcNAc6S
# In short: as §1
# [4] = molecular target: Fuc(a1-2)Gal6S(b1-4)Glc6S
# In short: as §1
# [5] = molecular target: Fuc(a1-2)[Gal(a1-3)]Gal(b1-3)GlcNAc(b1-2)Man(a1-3)[Fuc(a1-2)[Gal(a1-3)]Gal(b1-3)GlcNAc(b1-2)Man(a1-6)]Man(b1-4)GlcNAc(b1-4)[Fuc(a1-6)]GlcNAc
# In short: as §1
# [6] = molecular target: Fuc(a1-2)[Gal(a1-3)]Gal(b1-4)GlcNAc(b1-6)GalNAc
# In short: as §1
# [7] = molecular target: Fuc(a1-2)[GalNAc(a1-3)]Gal(b1-4)GlcNAc(b1-6)GalNAc
# In short: as §1
# [8] = molecular target: Fuc(a1-2)[GalNAc(b1-3)]Gal
# In short: as §1
# [9] = molecular target: Fuc(a1-3)[Gal3S(b1-4)]GlcNAc
# In short: as §1
# [10] = molecular target: Fuc(a1-3)[Gal3S(b1-4)]GlcNAc6S
# In short: as §1
# [11] = molecular target: Fuc(a1-3)[GalNAc(b1-4)]GlcNAc
# In short: as §1
# [12] = molecular target: Gal(a1-3)Fuc(a1-2)Gal(b1-4)GlcNAc(b1-3)[Gal(a1-3)Fuc(a1-2)Gal(b1-4)GlcNAc(b1-6)]GalNAc
# In short: as §1
# [13] = molecular target: Gal(a1-3)Gal(b1-4)GlcNAc(b1-3)GalNAc
# In short: as §1
# [14] = molecular target: Gal(a1-4)Gal(b1-4)GlcNAc(b1-3)Gal(b1-4)Glc
# In short: as §1
# [15] = molecular target: Gal(b1-3)GlcNAc(b1-3)GalNAc
# In short: as §1
# [16] = molecular target: Gal(b1-3)[Fuc(a1-4)]GlcNAc(b1-2)Man(a1-3)[Gal(b1-3)[Fuc(a1-4)]GlcNAc(b1-2)Man(a1-6)]Man(b1-4)GlcNAc(b1-4)[Fuc(a1-6)]GlcNAc
# In short: as §1
# [17] = molecular target: Gal(b1-4)GlcNAc(b1-3)Gal(b1-4)GlcNAc(b1-3)Gal(b1-4)GlcNAc(b1-2)Man(a1-3)[Gal(b1-4)GlcNAc(b1-3)Gal(b1-4)GlcNAc(b1-3)Gal(b1-4)GlcNAc(b1-2)Man(a1-6)]Man(b1-4)GlcNAc(b1-4)[Fuc(a1-6)]GlcNAc
# In short: as §1
# [18] = molecular target: Gal(b1-4)GlcNAc(b1-3)Gal(b1-4)GlcNAc(b1-6)[Gal(b1-3)]GalNAc
# In short: as §1
# Gal3S(b1-4)Glc6S = molecular target: Gal3S(b1-4)Glc6S
# In short: as §1
# Gal3S(b1-4)GlcNAc6S = molecular target: Gal3S(b1-4)GlcNAc6S
# In short: as §1
# Gal3S4S(b1-4)GlcNAc = molecular target: Gal3S4S(b1-4)GlcNAc
# In short: as §1
# Gal3S6S(b1-4)GlcNAc = molecular target: Gal3S6S(b1-4)GlcNAc
# In short: as §1
# Gal3S6S(b1-4)GlcNAc6S = molecular target: Gal3S6S(b1-4)GlcNAc6S
# In short: as §1
# Gal4S6S(b1-4)GlcNAc = molecular target: Gal4S6S(b1-4)GlcNAc
# In short: as §1
# Gal6S(b1-3)GlcNAc6S = molecular target: Gal6S(b1-3)GlcNAc6S
# In short: as §1
# Gal6S(b1-4)GlcNAc6S = molecular target: Gal6S(b1-4)GlcNAc6S
# In short: as §1
# [19] = molecular target: GalNAc(a1-3)GalNAc(b1-3)Gal(a1-4)Gal(b1-4)Glc
# In short: as §1
# [20] = molecular target: GalNAc(b1-3)Gal(a1-6)Gal(b1-4)Glc
# In short: as §1
# GalNAc(b1-4)GlcNAc = molecular target: GalNAc(b1-4)GlcNAc
# In short: as §1
# [21] = molecular target: Glc(a1-4)Glc(a1-4)Glc(a1-4)Glc
# In short: as §1
# [22] = molecular target: GlcNAc(a1-6)Gal(b1-4)GlcNAc
# In short: as §1
# [23] = molecular target: GlcNAc(b1-2)Gal(b1-3)GalNAc
# In short: as §1
# [24] = molecular target: GlcNAc(b1-2)Man(a1-3)[GlcNAc(b1-4)][GlcNAc(b1-2)Man(a1-6)]Man(b1-4)GlcNAc(b1-4)[Fuc(a1-6)]GlcNAc
# In short: as §1
# [25] = molecular target: GlcNAc(b1-3)Gal(b1-4)GlcNAc(b1-6)[GlcNAc(b1-3)Gal(b1-3)]GalNAc
# In short: as §1
# [26] = molecular target: GlcNAc(b1-4)Gal(b1-4)GlcNAc
# In short: as §1
# [27] = molecular target: GlcNAc(b1-4)GlcNAc(b1-4)GlcNAc(b1-4)GlcNAc(b1-4)GlcNAc
# In short: as §1
# [28] = molecular target: GlcNAc6S(b1-3)Gal(b1-4)GlcNAc
# In short: as §1
# Kdn(a2-3)Gal(b1-4)Glc = molecular target: Kdn(a2-3)Gal(b1-4)Glc
# In short: as §1
# [29] = molecular target: Neu5Ac(a2-3)Gal(b1-4)GlcNAc(b1-2)Man(a1-3)[GlcNAc(b1-2)Man(b1-4)GlcNAc(b1-2)Man(a1-6)]Man(b1-4)GlcNAc(b1-4)GlcNAc
# In short: as §1
# [30] = molecular target: Neu5Ac(a2-3)Gal(b1-4)GlcNAc(b1-3)Gal(b1-4)GlcNAc(b1-3)GalNAc
# In short: as §1
# [31] = molecular target: Neu5Ac(a2-3)Gal(b1-4)GlcNAc(b1-6)GalNAc
# In short: as §1
# [32] = molecular target: Neu5Ac(a2-3)Gal(b1-4)[Fuc(a1-3)]GlcNAc(b1-3)Gal
# In short: as §1
# [33] = molecular target: Neu5Ac(a2-3)[Neu5Ac(a2-6)]GalNAc
# In short: as §1
# Neu5Ac(a2-6)Gal = molecular target: Neu5Ac(a2-6)Gal
# In short: as §1
# [34] = molecular target: Neu5Ac(a2-6)Gal(b1-4)GlcNAc(b1-2)Man(a1-6)[GlcNAc(b1-2)Man(a1-3)]Man(b1-4)GlcNAc(b1-4)GlcNAc
# In short: as §1
# [35] = molecular target: Neu5Ac(a2-6)Gal(b1-4)GlcNAc(b1-2)Man(a1-6)[Man(a1-3)]Man(b1-4)GlcNAc(b1-4)GlcNAc
# In short: as §1
# [36] = molecular target: Neu5Ac(a2-6)Gal(b1-4)GlcNAc(b1-3)Gal(b1-4)GlcNAc(b1-3)[Neu5Ac(a2-6)Gal(b1-4)GlcNAc(b1-3)Gal(b1-4)GlcNAc(b1-6)]GalNAc
# In short: as §1
# [37] = molecular target: Neu5Ac(a2-6)Gal(b1-4)GlcNAc(b1-6)[Gal(b1-3)GlcNAc(b1-3)]Gal(b1-4)Glc
# In short: as §1
# [38] = molecular target: Neu5Ac(a2-6)Gal(b1-4)GlcNAc(b1-6)[Gal(b1-3)]GalNAc
# In short: as §1
# [39] = molecular target: Neu5Ac(a2-6)GlcNAc(b1-4)GlcNAc
# In short: as §1
# [40] = molecular target: Neu5Ac(a2-8)Neu5Ac(a2-3)Gal(b1-4)Glc
# In short: as §1
# [41] = molecular target: Neu5Gc(a2-3)Gal(b1-3)GlcNAc
# In short: as §1
binder,measurement,setting,value
KILRGVCKKIMRTFLRRISKDILTGKK [NK2 (Sus scrofa)],glycan array binding signal (z-score),[1],0.02
same,glycan array binding signal (z-score),[2],-0.178
same,glycan array binding signal (z-score),[3],2.03
same,glycan array binding signal (z-score),[4],2.24
same,glycan array binding signal (z-score),[5],0.527
same,glycan array binding signal (z-score),[6],0.282
same,glycan array binding signal (z-score),[7],-1.05
same,glycan array binding signal (z-score),[8],-0.991
same,glycan array binding signal (z-score),[9],0.36
same,glycan array binding signal (z-score),[10],1.58
same,glycan array binding signal (z-score),[11],0.101
same,glycan array binding signal (z-score),[12],-0.533
same,glycan array binding signal (z-score),[13],0.826
same,glycan array binding signal (z-score),[14],0.785
same,glycan array binding signal (z-score),[15],-0.33
same,glycan array binding signal (z-score),[16],-0.004
same,glycan array binding signal (z-score),[17],0.462
same,glycan array binding signal (z-score),[18],2.04
same,glycan array binding signal (z-score),Gal3S(b1-4)Glc6S,1.67
same,glycan array binding signal (z-score),Gal3S(b1-4)GlcNAc6S,4.29
same,glycan array binding signal (z-score),Gal3S4S(b1-4)GlcNAc,2.81
same,glycan array binding signal (z-score),Gal3S6S(b1-4)GlcNAc,2.92
same,glycan array binding signal (z-score),Gal3S6S(b1-4)GlcNAc6S,3.98
same,glycan array binding signal (z-score),Gal4S6S(b1-4)GlcNAc,2.26
same,glycan array binding signal (z-score),Gal6S(b1-3)GlcNAc6S,3.16
same,glycan array binding signal (z-score),Gal6S(b1-4)GlcNAc6S,2.85
same,glycan array binding signal (z-score),[19],-0.58
same,glycan array binding signal (z-score),[20],-0.616
same,glycan array binding signal (z-score),GalNAc(b1-4)GlcNAc,-0.865
same,glycan array binding signal (z-score),[21],0.05
same,glycan array binding signal (z-score),[22],-1.07
same,glycan array binding signal (z-score),[23],-0.471
same,glycan array binding signal (z-score),[24],-1.11
same,glycan array binding signal (z-score),[25],0.144
same,glycan array binding signal (z-score),[26],0.592
same,glycan array binding signal (z-score),[27],0.06
same,glycan array binding signal (z-score),[28],-0.015
same,glycan array binding signal (z-score),Kdn(a2-3)Gal(b1-4)Glc,0.105
same,glycan array binding signal (z-score),[29],-0.411
same,glycan array binding signal (z-score),[30],2.37
same,glycan array binding signal (z-score),[31],1.14
same,glycan array binding signal (z-score),[32],-0.39
same,glycan array binding signal (z-score),[33],0.24
same,glycan array binding signal (z-score),Neu5Ac(a2-6)Gal,-0.071
same,glycan array binding signal (z-score),[34],0.794
same,glycan array binding signal (z-score),[35],-0.656
same,glycan array binding signal (z-score),[36],0.794
same,glycan array binding signal (z-score),[37],-0.41
same,glycan array binding signal (z-score),[38],-1.1
same,glycan array binding signal (z-score),[39],-0.816
same,glycan array binding signal (z-score),[40],-0.889
same,glycan array binding signal (z-score),[41],-0.108

# From the supplement of paper PMC8728848
